Results from the supplement of paper PMC10849652.
Targets with a hit are over-represented here; the source holds about 8,800 in all. About 0.5% of all pairs of compound and target were hits.

Experiments:
Experiment in all cases: log2 fold change, soluble protein after heating vs DMSO (PISA); higher = thermal stabilisation; K562 lysate, 10 uM; active = over 0.2 and 3.5 SD of the protein, either way, in both replicates (recomputed)
[1] = compound: C1=CC=C(C=C1)[C@H](COC2=CC3=C(C=C2)NC(=O)N3)NC(=O)C4=CC=CN(C4=O)CC5=CC(=C(C=C5)F)F
How it was run: (§1)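 K562 pellets were dounce-homogenised in PBS pH 7.4 with 1 mM MgCl2, and the crude extract at 1 mg/mL protein was treated with 10 μM compound for 30 min. Aliquots were heated for 3 min across 48°C-58°C, pooled, and brought to 0.5% NP-40 at 4°C; soluble protein was the supernatant after 21,000xg for 90 min. Soluble protein was quantified by TMTpro 16plex LC-MS/MS with channel sums equalised, and reported as log2 fold change in thermal stability against DMSO controls, with values from duplicates.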

[2] = compound: CC1=C(SC2=C1C(=N[C@H](C3=NN=C(N32)C)CC(=O)N)C4=CC=C(C=C4)Cl)C
How it was run: as §1

[3] = compound: CC1=C2C(=CC=C1)N=C(N(C2=O)C3=CC=CC=C3C)CN4C=NC5=C(N=CN=C54)N
How it was run: as §1

[4] = compound: Cc1sc2c(c1C)C(c1ccc(Cl)cc1)=N[C@@H](CC(=O)OC(C)(C)C)c1nnc(C)n1-2
How it was run: as §1

[5] = compound: c1ccc([C@@H]2C[C@H]2NC2CCNCC2)cc1
How it was run: as §1

Measured: log2 fold change

NUP188 (UniProt Q5SRE5)
UniProt Q5SRE5, sequence (Q5SRE5 whole entry, looked up): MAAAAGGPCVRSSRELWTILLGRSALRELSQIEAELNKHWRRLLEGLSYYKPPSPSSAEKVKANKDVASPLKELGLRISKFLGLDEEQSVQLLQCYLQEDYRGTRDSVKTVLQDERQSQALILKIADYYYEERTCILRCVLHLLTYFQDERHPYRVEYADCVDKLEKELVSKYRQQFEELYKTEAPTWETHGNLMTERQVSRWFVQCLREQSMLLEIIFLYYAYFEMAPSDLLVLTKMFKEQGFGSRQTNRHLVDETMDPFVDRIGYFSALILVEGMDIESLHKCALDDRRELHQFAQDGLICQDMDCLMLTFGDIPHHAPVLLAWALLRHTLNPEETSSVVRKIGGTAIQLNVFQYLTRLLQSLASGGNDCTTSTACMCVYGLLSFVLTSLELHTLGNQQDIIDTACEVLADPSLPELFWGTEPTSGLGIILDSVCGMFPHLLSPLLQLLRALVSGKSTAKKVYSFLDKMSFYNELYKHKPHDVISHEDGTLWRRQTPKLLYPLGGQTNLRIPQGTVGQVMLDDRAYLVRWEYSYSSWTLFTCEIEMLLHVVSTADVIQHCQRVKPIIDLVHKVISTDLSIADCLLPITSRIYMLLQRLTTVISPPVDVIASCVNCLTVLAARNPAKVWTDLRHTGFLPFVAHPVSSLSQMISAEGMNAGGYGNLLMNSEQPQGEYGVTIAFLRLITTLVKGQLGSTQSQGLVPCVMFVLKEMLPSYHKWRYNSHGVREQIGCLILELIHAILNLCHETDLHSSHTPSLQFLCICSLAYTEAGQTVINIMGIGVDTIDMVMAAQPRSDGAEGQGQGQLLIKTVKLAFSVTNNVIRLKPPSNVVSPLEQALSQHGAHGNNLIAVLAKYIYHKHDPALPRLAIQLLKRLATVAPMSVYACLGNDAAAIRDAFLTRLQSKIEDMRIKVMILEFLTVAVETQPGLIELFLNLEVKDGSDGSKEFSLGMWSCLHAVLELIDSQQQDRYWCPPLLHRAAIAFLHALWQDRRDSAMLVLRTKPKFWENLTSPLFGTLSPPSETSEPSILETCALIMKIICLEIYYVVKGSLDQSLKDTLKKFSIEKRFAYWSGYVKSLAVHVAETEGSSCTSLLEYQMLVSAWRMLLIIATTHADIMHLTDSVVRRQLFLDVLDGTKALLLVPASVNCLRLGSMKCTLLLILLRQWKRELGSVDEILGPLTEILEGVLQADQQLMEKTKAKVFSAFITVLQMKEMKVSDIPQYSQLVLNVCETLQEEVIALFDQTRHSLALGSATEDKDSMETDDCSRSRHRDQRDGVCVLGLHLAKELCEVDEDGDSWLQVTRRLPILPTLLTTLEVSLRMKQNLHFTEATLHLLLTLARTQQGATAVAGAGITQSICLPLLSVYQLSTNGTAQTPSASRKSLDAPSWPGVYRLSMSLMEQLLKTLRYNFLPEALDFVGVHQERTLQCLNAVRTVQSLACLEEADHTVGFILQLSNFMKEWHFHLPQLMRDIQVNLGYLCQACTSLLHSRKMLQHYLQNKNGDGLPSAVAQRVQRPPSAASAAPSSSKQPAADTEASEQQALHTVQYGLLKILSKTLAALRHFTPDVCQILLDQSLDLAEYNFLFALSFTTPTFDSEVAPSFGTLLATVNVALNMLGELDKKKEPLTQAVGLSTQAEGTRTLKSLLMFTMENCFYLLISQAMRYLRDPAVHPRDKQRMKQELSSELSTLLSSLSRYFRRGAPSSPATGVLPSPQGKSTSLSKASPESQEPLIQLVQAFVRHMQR
inactive: [1] -0.044 | [2] -0.009 | [3] 0 | [4] -0.001 | [5] 0.016

NARS2 (UniProt Q96I59)
UniProt Q96I59, sequence (Q96I59 whole entry, looked up): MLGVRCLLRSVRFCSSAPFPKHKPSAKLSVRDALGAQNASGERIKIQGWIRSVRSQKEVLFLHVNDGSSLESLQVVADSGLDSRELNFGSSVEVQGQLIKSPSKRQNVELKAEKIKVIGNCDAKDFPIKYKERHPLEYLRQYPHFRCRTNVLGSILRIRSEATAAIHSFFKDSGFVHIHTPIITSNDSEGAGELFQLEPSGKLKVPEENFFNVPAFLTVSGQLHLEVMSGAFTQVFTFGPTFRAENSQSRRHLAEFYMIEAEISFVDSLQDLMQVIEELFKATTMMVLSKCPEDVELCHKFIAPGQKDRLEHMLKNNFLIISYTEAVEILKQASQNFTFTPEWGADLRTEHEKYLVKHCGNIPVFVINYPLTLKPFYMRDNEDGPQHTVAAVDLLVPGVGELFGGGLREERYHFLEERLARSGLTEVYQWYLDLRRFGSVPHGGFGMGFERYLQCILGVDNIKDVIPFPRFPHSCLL
inactive: [1] 0.013 | [2] 0.024 | [3] 0.092 | [4] 0.053 | [5] -0.05

MT-CYB (UniProt P00156)
inactive: [1] 0.062 | [2] -0.091 | [3] -0.052 | [4] -0.132 | [5] -0.468

OSBPL6 isoform 5 (UniProt Q9BZF3)
UniProt Q9BZF3, sequence (Q9BZF3 whole entry, looked up): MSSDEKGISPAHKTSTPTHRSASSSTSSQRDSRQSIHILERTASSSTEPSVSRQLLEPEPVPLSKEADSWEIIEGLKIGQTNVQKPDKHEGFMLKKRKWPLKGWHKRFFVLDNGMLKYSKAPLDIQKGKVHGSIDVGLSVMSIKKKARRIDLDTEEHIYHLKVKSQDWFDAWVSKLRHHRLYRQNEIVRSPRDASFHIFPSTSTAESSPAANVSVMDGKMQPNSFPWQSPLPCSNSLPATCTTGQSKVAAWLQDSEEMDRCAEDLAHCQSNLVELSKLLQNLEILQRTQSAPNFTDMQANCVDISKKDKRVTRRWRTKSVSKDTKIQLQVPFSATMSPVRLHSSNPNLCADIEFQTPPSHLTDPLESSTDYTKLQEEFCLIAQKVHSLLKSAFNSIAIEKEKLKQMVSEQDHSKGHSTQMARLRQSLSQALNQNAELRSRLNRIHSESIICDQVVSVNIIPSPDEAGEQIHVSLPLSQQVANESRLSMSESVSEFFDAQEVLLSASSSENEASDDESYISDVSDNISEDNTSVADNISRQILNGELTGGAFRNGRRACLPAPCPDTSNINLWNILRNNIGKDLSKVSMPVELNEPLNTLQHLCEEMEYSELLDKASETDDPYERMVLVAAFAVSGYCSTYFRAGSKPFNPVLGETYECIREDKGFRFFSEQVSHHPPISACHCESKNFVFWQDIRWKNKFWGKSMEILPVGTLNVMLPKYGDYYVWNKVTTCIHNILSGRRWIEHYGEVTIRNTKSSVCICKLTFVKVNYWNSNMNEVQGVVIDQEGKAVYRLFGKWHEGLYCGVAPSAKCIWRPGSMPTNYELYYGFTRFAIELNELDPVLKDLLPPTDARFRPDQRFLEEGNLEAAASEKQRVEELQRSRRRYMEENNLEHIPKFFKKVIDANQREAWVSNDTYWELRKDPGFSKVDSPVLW
inactive: [1] 0.014 | [2] -0.023 | [3] 0.02 | [4] 0.023 | [5] -0.087

PARP14 (UniProt Q460N5)
UniProt Q460N5, sequence (Q460N5 whole entry, looked up): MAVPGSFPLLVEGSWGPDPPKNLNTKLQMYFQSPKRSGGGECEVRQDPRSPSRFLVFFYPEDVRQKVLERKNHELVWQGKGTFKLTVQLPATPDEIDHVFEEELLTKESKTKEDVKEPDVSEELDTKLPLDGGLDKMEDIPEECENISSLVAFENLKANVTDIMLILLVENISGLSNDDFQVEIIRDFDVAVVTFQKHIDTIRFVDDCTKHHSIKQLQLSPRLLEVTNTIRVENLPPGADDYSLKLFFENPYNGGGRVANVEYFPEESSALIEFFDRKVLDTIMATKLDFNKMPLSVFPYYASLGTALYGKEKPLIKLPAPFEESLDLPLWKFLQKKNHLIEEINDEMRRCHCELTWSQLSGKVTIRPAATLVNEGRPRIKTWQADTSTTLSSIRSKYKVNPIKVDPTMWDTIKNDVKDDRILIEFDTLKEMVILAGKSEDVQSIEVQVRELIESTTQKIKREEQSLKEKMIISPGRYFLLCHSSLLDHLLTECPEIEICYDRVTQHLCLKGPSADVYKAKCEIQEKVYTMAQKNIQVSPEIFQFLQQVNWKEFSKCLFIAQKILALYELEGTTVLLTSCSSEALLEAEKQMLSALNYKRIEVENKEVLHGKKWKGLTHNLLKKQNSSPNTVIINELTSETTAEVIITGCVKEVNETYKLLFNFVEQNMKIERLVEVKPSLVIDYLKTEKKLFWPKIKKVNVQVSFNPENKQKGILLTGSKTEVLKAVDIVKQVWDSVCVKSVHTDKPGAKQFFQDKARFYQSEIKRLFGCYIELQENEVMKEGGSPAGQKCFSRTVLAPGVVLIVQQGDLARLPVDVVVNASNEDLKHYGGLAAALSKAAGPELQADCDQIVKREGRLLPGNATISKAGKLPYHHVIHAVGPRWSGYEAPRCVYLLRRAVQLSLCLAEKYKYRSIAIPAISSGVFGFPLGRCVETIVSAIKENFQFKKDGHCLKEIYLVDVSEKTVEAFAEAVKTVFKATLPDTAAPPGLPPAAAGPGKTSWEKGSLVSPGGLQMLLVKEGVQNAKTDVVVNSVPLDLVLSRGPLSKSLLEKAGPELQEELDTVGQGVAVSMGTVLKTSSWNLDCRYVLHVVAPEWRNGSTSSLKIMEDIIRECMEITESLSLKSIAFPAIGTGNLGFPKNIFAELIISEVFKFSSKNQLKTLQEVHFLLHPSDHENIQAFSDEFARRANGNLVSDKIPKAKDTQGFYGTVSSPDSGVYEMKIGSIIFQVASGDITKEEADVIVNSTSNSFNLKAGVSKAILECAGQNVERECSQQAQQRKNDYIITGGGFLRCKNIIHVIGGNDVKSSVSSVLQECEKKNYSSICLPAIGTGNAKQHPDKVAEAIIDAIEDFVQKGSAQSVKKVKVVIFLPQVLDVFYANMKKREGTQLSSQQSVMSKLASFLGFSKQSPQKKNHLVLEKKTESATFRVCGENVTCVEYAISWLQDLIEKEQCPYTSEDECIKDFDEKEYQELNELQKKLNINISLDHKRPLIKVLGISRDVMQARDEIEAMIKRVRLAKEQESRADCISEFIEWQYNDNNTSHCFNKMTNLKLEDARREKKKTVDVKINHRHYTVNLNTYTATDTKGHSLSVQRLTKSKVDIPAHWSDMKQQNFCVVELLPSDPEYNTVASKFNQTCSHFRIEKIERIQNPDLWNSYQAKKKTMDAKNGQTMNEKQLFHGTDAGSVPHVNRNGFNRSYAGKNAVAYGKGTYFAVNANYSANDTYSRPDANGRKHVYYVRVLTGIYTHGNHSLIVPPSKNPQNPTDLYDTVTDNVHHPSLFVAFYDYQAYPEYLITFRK
inactive: [1] 0.021 | [2] -0.003 | [3] 0.063 | [4] -0.028 | [5] -0.045

MYCBP2 (UniProt O75592)
inactive: [1] -0.006 | [2] -0.003 | [3] 0.017 | [4] 0.005 | [5] -0.005

NMRAL1 (UniProt Q9HBL8)
inactive: [1] -0.09 | [2] 0.049 | [3] 0.009 | [4] -0.071 | [5] -0.027

NDUFAF5 (UniProt Q5TEU4)
inactive: [1] 0.078 | [2] 0.016 | [3] 0.026 | [4] -0.174 | [5] 0.004

NUP210 (UniProt Q8TEM1)
inactive: [1] -0.101 | [2] 0.07 | [3] 0.016 | [4] 0.04 | [5] 0.028
